The term inhibition denotes the drop in the measured response relative to a control, in per cent.

Solute carrier family 2, facilitated glucose transporter member 1 (Homo sapiens), sequence (P11166 whole entry): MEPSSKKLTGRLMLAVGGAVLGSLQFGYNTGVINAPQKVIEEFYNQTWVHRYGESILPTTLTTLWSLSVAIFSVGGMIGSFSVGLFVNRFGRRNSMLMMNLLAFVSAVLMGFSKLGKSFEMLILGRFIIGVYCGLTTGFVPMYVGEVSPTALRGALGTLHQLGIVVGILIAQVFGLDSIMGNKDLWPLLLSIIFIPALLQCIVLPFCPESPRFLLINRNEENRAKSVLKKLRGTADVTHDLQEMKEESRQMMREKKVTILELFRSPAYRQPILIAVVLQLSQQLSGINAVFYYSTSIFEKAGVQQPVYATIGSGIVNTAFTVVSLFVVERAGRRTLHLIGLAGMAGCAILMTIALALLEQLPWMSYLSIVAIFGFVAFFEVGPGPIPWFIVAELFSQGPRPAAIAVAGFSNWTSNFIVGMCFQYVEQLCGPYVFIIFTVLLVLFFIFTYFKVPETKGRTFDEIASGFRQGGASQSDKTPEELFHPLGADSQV

The first test concerns the target Solute carrier family 2, facilitated glucose transporter member 1 (Homo sapiens) (UniProt P11166). Kind of test: ST_JUDE_LEISH: Cytotoxicity at 2uM final concentration against transgenic Leishmania Mexicana promastigotes LmGLUT1 that are glucose transport deficient and complemented with the human glucose transporter GLUT1. Activity is measured by DNA content using SYBR green in vitro. The test is classed as functional.
Consider `Fc1ccc2[nH]c(-c3cccc(-c4ccc(CNCC5CCCO5)cc4)c3)nc2c1` (stereo not given), for which the inhibition came out at 1.13%.
Regarding `Cc1cc(NC(=O)NCCN2CCC(NS(=O)(=O)c3ccc(C(F)(F)F)cc3)C2)c2ccccc2n1` (stereo not given), the inhibition is 11.8%.
For the compound `O=C(NCCCN(Cc1ccc(F)cc1)c1ccccn1)C(c1cc2ccccc2o1)N1CCN(C(c2ccccc2)c2ccccc2)CC1` (stereo not given), the inhibition is 3.35%.
As for `N#Cc1cccc(-c2cccc(C(=O)NC3CCC(CCN4CCc5ccc(C#N)cc5CC4)CC3)c2)c1` (stereo not given), the inhibition amounted to 10.8%.
On the same count and under the same terms, in the case of `Fc1ccc2[nH]c(-c3ccc(-c4ccc(CN5CCC(CCN6CCCCC6)CC5)cc4)s3)nc2c1` it was 5.18%; in that of `CC(C)(C)c1ccc(O)c(CNC2CCCCC2)c1`, 4.48%; in that of `O=C(Nc1cccc(-c2ccc(-c3nc4cc(C(F)(F)F)ccc4[nH]3)s2)c1)c1c[nH]cn1`, 0.15%.
As for `CCn1cnc2c(Nc3cccc([N+](=O)[O-])c3)nc(N3CCC(N4CCCCC4)CC3)nc21`, the inhibition turned out to be 0.93%.
`CCCC(C)c1cnc2nc(N)nc(N)c2c1C` (stereo not given): the inhibition was found to be 3.61%.
Take `Cc1cccc2nc(-c3cccc(-c4ccc(CNCc5cnn(-c6ccccc6)n5)cc4)c3)[nH]c12`: the inhibition came to 0.18%.
On to `CCCCCCCCCC(=O)NCC1CC(Br)=NO1` (stereo not given), for which the inhibition was -2%.
Still for that read-out and setting: as for `COc1ccc(NC(=O)Nc2ccc(-c3cccc(-c4nc5ccccc5[nH]4)c3)cc2)cc1`, the figure is 3%.
Same read-out and setting: in the case of `CC(C)Sc1nc2c(c(=O)n1CCc1ccccc1)C1(CCCC1)Cc1ccccc1-2` it was 1.78%; in that of `CCCCCCCN1CC[C@@H](CCCc2ccnc3ccc(OC)cc23)[C@@H](CCN)C1`, 3.03%; in that of `N#Cc1ccc(N/C(=N\c2ccc(-c3ccccc3)cc2)NCCc2c[nH]c3ccccc23)c(O)c1`, 9.42%.
Consider `CCN1CCN(Cc2ccc(NC(=O)c3cc4ccc5cccnc5c4[nH]3)cc2)CC1`, for which the inhibition turned out to be 17.2%.
On to `Cc1ccccc1C1CCN(C2CCC(NC(=O)c3ccc4c(c3)-c3nocc3C(C)O4)CC2)CC1` (stereo not given), for which the inhibition worked out at 5.85%.
In the case of `COc1cc2nc(N3CCC(CNC(=O)c4ccc(-c5ccc(C(=O)N(C)C)cc5O)cc4)CC3)nc(N)c2cc1OC`, the inhibition turned out to be 0.58%.
Same read-out and setting: in the case of `CN(C)C(=S)N/N=C1/C(=O)Nc2ccccc21` it was 3.54%; in that of `O=C(C=Cc1ccc(Cl)c(Cl)c1)NCCCCCN1CCC(CCNS(=O)(=O)c2ccc(F)cc2)CC1`, 1.24%.
On the same count and under the same terms, as for `COC1CCC(C(=O)Nc2ccc(-c3cccc(-c4nc5cccc(C)c5[nH]4)c3)cc2)CC1` (stereo not given), the figure is 6.31%; as for `CS(=O)(=O)NCCCNCc1ccc(-c2ccc(-c3nc4cc(C(F)(F)F)ccc4[nH]3)cc2)cc1`, 2.14%; as for `O=c1cc(NCCCNCc2cccc(SC(F)(F)F)c2)[nH]c2ccccc12`, 3.33%.
Consider `COc1ccc2nc3cc(Cl)ccc3c(NCCCCN)c2c1`, for which the inhibition worked out at 2.17%.
Consider `CC(=O)N(Cc1nc(-c2cc(Cl)c(Cl)s2)cs1)c1c(C)cccc1C`, for which the inhibition turned out to be 4.94%.
On to `Cc1cccc2nc(-c3ccc(-c4cccc(NC(=O)Nc5ccccc5)c4)cc3)[nH]c12`, for which the inhibition was found to be 9.16%.
For the compound `Cc1cc(N(C)C)nc(Nc2ccc(NC(=O)c3ccccc3C)cc2)n1`, the inhibition amounted to 11.4%.
The same measure, in the same setting: as for `CN(C)c1ccc(C2c3[nH]cnc3CCN2C(=O)Nc2cccc([N+](=O)[O-])c2)cc1` (stereo not given), the figure is 7.55%; as for `O=S(=O)(NCCN1CCCC1)c1ccc(-c2ccc(CNCc3ccsc3)cc2)cc1F`, 8.07%; as for `Cc1ccnc(-n2c(C)cc(C=C3SC(=Nc4ccccc4)N(Cc4ccco4)C3=O)c2C)c1`, 2.02%.
As for `O=c1cc(NCCCNCc2ccc3c(c2)OC(F)(F)O3)[nH]c2ccccc12`, the inhibition is -0.44%.
`CC(=O)NCC(=O)NC1=NC(=N)N(OCc2ccc3ccccc3c2)C(C)(C)N1`: the inhibition came to 2.26%.
Same read-out and setting: in the case of `CN1CCCN(Cc2ccc(-c3ccc(NS(=O)(=O)c4cccc5cccnc45)cc3)cc2)CC1` it was 5.67%.
As for `Cc1cc(N2CCCC2)nc(Nc2ccc(NC(=O)c3ccccc3C)cc2)n1`, the inhibition was -1.05%.
Turning to `Cc1ccc2nc(C)cc(N/N=C/c3ccccc3[N+](=O)[O-])c2c1`, the inhibition turned out to be 10.8%.
In the case of `O=C(C=Cc1ccc(Cl)c(Cl)c1)NCCCCCN1CCC(CCCNC(=O)/C=C/c2ccccc2)CC1`, the inhibition stood at 3.12%.
The same measure, in the same setting: in the case of `Cc1cccc2nc(-c3ccc(-c4cccc(NC(=O)C(C)CN(C)C)c4)s3)[nH]c12` (stereo not given) it was -0.15%; in that of `Cc1nnsc1C(=O)Nc1cccc(-c2ccc(-c3nc4ccccc4[nH]3)s2)c1`, 1.8%.
`CC(C)Cn1c(Sc2ccc(C#N)c([N+](=O)[O-])c2)nnc1-c1ccccc1`: the inhibition turned out to be 6.46%.
Consider `COc1cc([N+](=O)[O-])ccc1NC(=O)Nc1ccc(OC(F)(F)F)cc1`, for which the inhibition came out at 1.06%.

Another test addresses Hexose transporter 1 (Plasmodium falciparum) (UniProt O97467). Put plainly: ST_JUDE_LEISH: Cytotoxicity at 2uM final concentration against transgenic Leishmania Mexicana promastigotes LmPfHT that are glucose transport deficient and complemented with the Plasmodium falciparum hexose transporter. Activity is measured by DNA content using SYBR green in vitro. The test is classed as functional.
For the compound `Fc1ccc2[nH]c(-c3cccc(-c4ccc(CNCC5CCCO5)cc4)c3)nc2c1` (stereo not given), the inhibition was -3.6%.
On the same count and under the same terms, in the case of `Cc1cc(NC(=O)NCCN2CCC(NS(=O)(=O)c3ccc(C(F)(F)F)cc3)C2)c2ccccc2n1` (stereo not given) it was 11.8%; in that of `O=C(NCCCN(Cc1ccc(F)cc1)c1ccccn1)C(c1cc2ccccc2o1)N1CCN(C(c2ccccc2)c2ccccc2)CC1` (stereo not given), 3.69%.
In the case of `N#Cc1cccc(-c2cccc(C(=O)NC3CCC(CCN4CCc5ccc(C#N)cc5CC4)CC3)c2)c1` (stereo not given), the inhibition turned out to be 8.62%.
As to `Fc1ccc2[nH]c(-c3ccc(-c4ccc(CN5CCC(CCN6CCCCC6)CC5)cc4)s3)nc2c1`, the inhibition stood at 3.85%.
`CC(C)(C)c1ccc(O)c(CNC2CCCCC2)c1`: the inhibition was determined as 3.36%.
With `O=C(Nc1cccc(-c2ccc(-c3nc4cc(C(F)(F)F)ccc4[nH]3)s2)c1)c1c[nH]cn1`, the inhibition was -0.45%.
Turning to `CCn1cnc2c(Nc3cccc([N+](=O)[O-])c3)nc(N3CCC(N4CCCCC4)CC3)nc21`, the inhibition was 3.03%.
On to `CCCC(C)c1cnc2nc(N)nc(N)c2c1C` (stereo not given), for which the inhibition was found to be 4.91%.
Regarding `Cc1cccc2nc(-c3cccc(-c4ccc(CNCc5cnn(-c6ccccc6)n5)cc4)c3)[nH]c12`, the inhibition was determined as 2.02%.
Same read-out and setting: in the case of `CCCCCCCCCC(=O)NCC1CC(Br)=NO1` (stereo not given) it was -0.61%; in that of `COc1ccc(NC(=O)Nc2ccc(-c3cccc(-c4nc5ccccc5[nH]4)c3)cc2)cc1`, 3.12%; in that of `CC(C)Sc1nc2c(c(=O)n1CCc1ccccc1)C1(CCCC1)Cc1ccccc1-2`, 2.51%.
Still for that read-out and setting: in the case of `CCCCCCCN1CC[C@@H](CCCc2ccnc3ccc(OC)cc23)[C@@H](CCN)C1` it was 2.34%; in that of `N#Cc1ccc(N/C(=N\c2ccc(-c3ccccc3)cc2)NCCc2c[nH]c3ccccc23)c(O)c1`, 8.49%.
`CCN1CCN(Cc2ccc(NC(=O)c3cc4ccc5cccnc5c4[nH]3)cc2)CC1`: the inhibition stood at 15.9%.
For the compound `Cc1ccccc1C1CCN(C2CCC(NC(=O)c3ccc4c(c3)-c3nocc3C(C)O4)CC2)CC1` (stereo not given), the inhibition was determined as 4.08%.
With `COc1cc2nc(N3CCC(CNC(=O)c4ccc(-c5ccc(C(=O)N(C)C)cc5O)cc4)CC3)nc(N)c2cc1OC`, the inhibition came to 1.14%.
For the compound `CN(C)C(=S)N/N=C1/C(=O)Nc2ccccc21`, the inhibition was 1.92%.
For `O=C(C=Cc1ccc(Cl)c(Cl)c1)NCCCCCN1CCC(CCNS(=O)(=O)c2ccc(F)cc2)CC1`, the inhibition is 0.05%.
With `COC1CCC(C(=O)Nc2ccc(-c3cccc(-c4nc5cccc(C)c5[nH]4)c3)cc2)CC1` (stereo not given), the inhibition came to 4.3%.
`CS(=O)(=O)NCCCNCc1ccc(-c2ccc(-c3nc4cc(C(F)(F)F)ccc4[nH]3)cc2)cc1`: the inhibition stood at 2.39%.
For `O=c1cc(NCCCNCc2cccc(SC(F)(F)F)c2)[nH]c2ccccc12`, the inhibition was 3.61%.
As for `COc1ccc2nc3cc(Cl)ccc3c(NCCCCN)c2c1`, the inhibition was 1.49%.
Turning to `CC(=O)N(Cc1nc(-c2cc(Cl)c(Cl)s2)cs1)c1c(C)cccc1C`, the inhibition was 4.38%.
In the case of `Cc1cccc2nc(-c3ccc(-c4cccc(NC(=O)Nc5ccccc5)c4)cc3)[nH]c12`, the inhibition was 9.91%.
Still for that read-out and setting: as for `Cc1cc(N(C)C)nc(Nc2ccc(NC(=O)c3ccccc3C)cc2)n1`, the figure is 17.1%; as for `CN(C)c1ccc(C2c3[nH]cnc3CCN2C(=O)Nc2cccc([N+](=O)[O-])c2)cc1` (stereo not given), 8.52%.
Turning to `O=S(=O)(NCCN1CCCC1)c1ccc(-c2ccc(CNCc3ccsc3)cc2)cc1F`, the inhibition was determined as 1.33%.
On to `Cc1ccnc(-n2c(C)cc(C=C3SC(=Nc4ccccc4)N(Cc4ccco4)C3=O)c2C)c1`, for which the inhibition is 2.85%.
Take `O=c1cc(NCCCNCc2ccc3c(c2)OC(F)(F)O3)[nH]c2ccccc12`: the inhibition is 0.16%.
Same read-out and setting: as for `CC(=O)NCC(=O)NC1=NC(=N)N(OCc2ccc3ccccc3c2)C(C)(C)N1`, the figure is 1.66%.
Still for that read-out and setting: as for `CN1CCCN(Cc2ccc(-c3ccc(NS(=O)(=O)c4cccc5cccnc45)cc3)cc2)CC1`, the figure is 3.68%; as for `Cc1cc(N2CCCC2)nc(Nc2ccc(NC(=O)c3ccccc3C)cc2)n1`, 6.45%; as for `Cc1ccc2nc(C)cc(N/N=C/c3ccccc3[N+](=O)[O-])c2c1`, 6.78%.
As to `O=C(C=Cc1ccc(Cl)c(Cl)c1)NCCCCCN1CCC(CCCNC(=O)/C=C/c2ccccc2)CC1`, the inhibition was determined as 2.68%.
As for `Cc1cccc2nc(-c3ccc(-c4cccc(NC(=O)C(C)CN(C)C)c4)s3)[nH]c12` (stereo not given), the inhibition stood at 1.85%.
Same read-out and setting: as for `Cc1nnsc1C(=O)Nc1cccc(-c2ccc(-c3nc4ccccc4[nH]3)s2)c1`, the figure is 1.37%.
As for `CC(C)Cn1c(Sc2ccc(C#N)c([N+](=O)[O-])c2)nnc1-c1ccccc1`, the inhibition was 6.58%.
As for `COc1cc([N+](=O)[O-])ccc1NC(=O)Nc1ccc(OC(F)(F)F)cc1`, the inhibition stood at 2.37%.

The values are drawn from ChEMBL document CHEMBL3433997, “St. Jude Leishmania screening dataset” (2016).
